How the values were obtained:
Test in all cases: PBM binding z-score (relative to random genomic background probes); higher = stronger binding; sequences stand for … in GC…GCGATTGACAGCGTAGAATGAAGG
[1] = tested on: FXR:RXRa (NR concentration 270 nM, RXRa partner concentration 90 nM)
Method in brief: (§1)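 Binding z-scores were set against random background probes. The data came from custom Agilent 4×180K protein-binding microarrays carrying double-stranded probes with 34-nt variable regions, incubated 1 h with ligand-free nuclear receptor dimers. Partner-specific antibodies detected binding, and scanned fluorescence was regression-normalized.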

[2] = tested on: LXRa:RXRa (NR concentration 270 nM, RXRa partner concentration 90 nM)
Method in brief: as §1

[3] = tested on: LXRa homodimer (NR concentration 270 nM)
Method in brief: as §1

[4] = tested on: LXRb:RXRa (NR concentration 270 nM, RXRa partner concentration 90 nM)
Method in brief: as §1

[5] = tested on: LXRb homodimer (NR concentration 270 nM)
Method in brief: as §1

[6] = tested on: PPARa:RXRa (NR concentration 270 nM, RXRa partner concentration 90 nM)
Method in brief: as §1

[7] = tested on: PPARg:RXRa (NR concentration 180 nM, RXRa partner concentration 90 nM)
Method in brief: as §1

[8] = tested on: PPARg:RXRa 270nM:90nM, anti-RXR (NR concentration 270 nM, RXRa partner concentration 90 nM)
Method in brief: as §1

[9] = tested on: PPARg:RXRa 30nM:10nM, anti-RXR (NR concentration 30 nM, RXRa partner concentration 10 nM)
Method in brief: as §1

[10] = tested on: PPARg:RXRa 90nM:30nM, anti-RXR (NR concentration 90 nM, RXRa partner concentration 30 nM)
Method in brief: as §1

[11] = tested on: PPARg:RXRa DBDmut IVT, anti-RXR (DBD mutation: RXRa K156A/R161A, NR concentration 270 nM, RXRa partner concentration 90 nM)
Method in brief: as §1

[12] = tested on: PPARg:RXRa IVT, anti-PPARg (NR concentration 270 nM, RXRa partner concentration 90 nM)
Method in brief: as §1

[13] = tested on: PPARg DBDmut:RXRa IVT, anti-PPARg (DBD mutation: PPARg1 K132A/R137A, NR concentration 270 nM, RXRa partner concentration 90 nM)
Method in brief: as §1

[14] = tested on: PPARg DBDmut IVT, anti-PPARg (DBD mutation: PPARg1 K132A/R137A, NR concentration 270 nM)
Method in brief: as §1

[15] = tested on: PPARg homodimer (NR concentration 180 nM)
Method in brief: as §1

[16] = tested on: PXR:RXRa (NR concentration 270 nM, RXRa partner concentration 90 nM)
Method in brief: as §1

[17] = tested on: PXR homodimer (NR concentration 270 nM)
Method in brief: as §1

[18] = tested on: RARa:RXR (NR concentration 270 nM, RXRa partner concentration 90 nM)
Method in brief: as §1

[19] = tested on: RARa homodimer (NR concentration 270 nM)
Method in brief: as §1

[20] = tested on: RARb:RXRa (NR concentration 270 nM, RXRa partner concentration 90 nM)
Method in brief: as §1

| Sequence | PBM binding z-score [1] | PBM binding z-score [2] | PBM binding z-score [3] | PBM binding z-score [4] | PBM binding z-score [5] | PBM binding z-score [6] | PBM binding z-score [7] | PBM binding z-score [8] | PBM binding z-score [9] | PBM binding z-score [10] | PBM binding z-score [11] | PBM binding z-score [12] | PBM binding z-score [13] | PBM binding z-score [14] | PBM binding z-score [15] | PBM binding z-score [16] | PBM binding z-score [17] | PBM binding z-score [18] | PBM binding z-score [19] | PBM binding z-score [20] |
| --- | --- | --- | --- | --- | --- | --- | --- | --- | --- | --- | --- | --- | --- | --- | --- | --- | --- | --- | --- | --- |
| CTACCAAGGTGAACAAGGTCGTTGGTTACTATTC | 1.39 | 1.4 | 0.281 | 1.71 | -0.365 | 2.45 | 0.875 | 1.37 | -0.194 | 0.758 | 1.96 | 2.45 | 0.303 | -0.188 | 0.751 | 2.75 | 2.32 | 2.28 | 0.473 | 2.14 |
| CAGACTAGGTCAGGGCCAGTATAGGAGGAACGTT | 1.14 | 0.664 | -0.52 | 0.152 | -0.575 | 2.57 | 3.84 | 3.65 | 1.04 | 2.5 | 5.95 | 6.11 | 0.269 | 0.382 | 0.388 | 0.0784 | -0.249 | 0.723 | -0.255 | 3.12 |
| CGTCCAAGGTCAGAGAGGTGAGTGAATGCCGAGT | 4.98 | 3.29 | 0.18 | 2.43 | 0.0466 | 4.06 | 2.73 | 2.95 | 0.53 | 1.78 | 2.79 | 3.19 | -0.199 | -0.145 | 3.3 | 3.15 | 1.96 | 3.43 | 0.424 | 4.78 |
| GCTGCTAGGTCAGGTTGGACAGCTAACGGGTACG | 1.1 | 0.591 | -0.119 | 0.0809 | -0.346 | 1.2 | 0.798 | 0.804 | -0.236 | -0.0943 | 2.44 | 2.18 | -0.356 | -0.812 | 0.345 | 0.082 | -0.273 | 0.436 | -0.846 | 3.39 |
| GCTATTAGTTGAAAGGGCAACGGAATGATTCTCG | 0.364 | 0.524 | 0.225 | 0.73 | -0.171 | 2.5 | 2.45 | 4.33 | 2.24 | 4.02 | 0.701 | 0.992 | 1.04 | 0.361 | 0.8 | 0.606 | 0.255 | 1.19 | 0.995 | 1.93 |
| CCTATTAGTTGACGATAAGGGCAACCGAAGCTCG | 0.29 | 0.114 | -0.102 | 0.152 | 0.201 | 0.204 | 0.482 | 0.0797 | 0.0506 | 0.157 | 0.107 | -0.036 | 0.257 | 0.471 | 1.85 | 0.261 | 0.241 | 0.847 | 1.05 | 1.33 |
| TAGCCTAGGTCAGATCGGGCCAGTAAACGCTATA | 2.02 | 1.16 | -0.524 | 0.637 | -0.2 | 1.5 | 0.341 | 0.516 | -0.817 | -0.377 | 0.412 | 1.24 | -0.563 | -0.294 | -0.374 | 1.12 | -0.666 | 0.814 | -1.71 | 2.85 |
| CCTATTAGTTGACCATAAGGGCAACCCAAGCTCG | 1.15 | 0.607 | 0.597 | 0.677 | 0.607 | 0.81 | 0.661 | 0.62 | 0.211 | 0.475 | 0.483 | 0.597 | 0.502 | 0.375 | 1.63 | 1.12 | 1.26 | 1.22 | 1.66 | 1.53 |
| TCGAGTAGGTTACCAATGCGGCATTCAGCTTTCT | 0.106 | 0.532 | -0.94 | 0.215 | -0.704 | 0.883 | 0.206 | 1.1 | 1.23 | 1.24 | 3.59 | 2.67 | -0.407 | -1.16 | -0.385 | -0.209 | -1.01 | -0.26 | -0.774 | 0.646 |
| ATACCAAGGTGATCGTGAGGTTGTTGATACTAAC | 0.619 | 0.547 | 0.106 | 0.338 | -0.241 | 0.626 | 0.435 | 0.149 | 0.0438 | 0.112 | 0.768 | 0.997 | 0.831 | 0.892 | 0.541 | 0.741 | 0.299 | 0.978 | 0.0495 | 0.63 |
| AATACAGGGTCACTAGACCAGAGTAGGTACGAAT | 5.74 | 4.72 | 0.962 | 3.65 | 0.659 | 5.33 | 6.24 | 5.76 | 2.72 | 4.31 | 2.98 | 4.48 | 1.64 | 0.757 | 1.41 | 3.05 | 0.6 | 4.02 | 0.657 | 4.12 |
| CCGACTGGGGCAGAAAGGTTATCATACCATCCGG | 0.492 | 0.483 | 0.0667 | 0.849 | -0.748 | 2.05 | 1.7 | 2.27 | 0.694 | 2.13 | 1.78 | 1.73 | -1.01 | -1.06 | 0.664 | 0.873 | 0.149 | 1.85 | -0.196 | 1.68 |
| CGAACTAGGTCATCCGGGACAGTGAATACATTGA | 4.46 | 2.66 | 0.565 | 2.05 | 0.166 | 5.08 | 8.08 | 6.28 | 3.97 | 5.8 | 8.35 | 8.45 | 3.68 | 1.68 | 1.84 | 1.8 | 0.618 | 2.4 | 0.0887 | 4.09 |
| CAGACTAGGTCACGAAAGGTCAAAGTCGAATGAC | 7.54 | 8.31 | 7.86 | 7.34 | 2.45 | 6.6 | 9.66 | 7.89 | 5.88 | 7.73 | 7.63 | 8.03 | 2.48 | 2.21 | 6.4 | 6.89 | 2.84 | 7.62 | 4.19 | 5.6 |

From the supplement of paper PMC6555819
